Screens (PubChem BioAssay)
TROY signal inh = TROY signaling inhibition. inhibition, % at 10 µM. Q293 LMP1-TROYcd NF-kB luciferase reporter, 4 h. 360,000 compounds, 0.98% hits;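 active = compounds whose plate-normalised and pattern-corrected inhibition of the luciferase reporter signal at the single screening dose is 50% or more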
EWS-Fli inh = inhibitors of EWS/Fli oncoprotein transcriptional activity | A673 NR0B1-luciferase reporter, viability-normalised | inhibition, % at 12.6 µM | 350,000 compounds, 0.67% hits | AID 651661;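 active = mean inhibition of at least 50% after viability correction, with every replicate also passing that limit; inconclusive = mean reaches 50% but only one of two replicates passes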;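 also: firefly luciferase signal divided by Alamar Blue viability fluorescence both relative to DMSO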
LGR2 antag = Drosophila LGR2 receptor signaling inhibition; HEK293 LGR2, CRE-luciferase, bursicon-stimulated, 4 h; AID 720647; inhibition, % at 9.99 µM; 380,000 compounds, 0.35% hits;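 active = drop in luminescence signal, shown as inhibition above about 50% in the replicate tests, limit read from the data, passing the limit was not always enough; inconclusive = probably only some replicates passing the limit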;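 also: agonist challenge used bursicon conditioned medium at about half maximal strength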
LMP1 NFkB inh = reduces LMP1-driven NF-kappaB luciferase signal. LMP1-induced NF-kappaB luciferase reporter cells, luminescence. inhibition, % at 12.5 µM. 350,000 compounds, 0.69% hits. AID 504558; in the data active = inhibition above about 41%; inconclusive = no clear call, values can overlap the other calls;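 also: 0% = neutral control wells and 100% = reference inhibitor control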
TWEAK Fn14 block = blocks TWEAK-Fn14 interaction in a reporter cell assay; TWEAK-stimulated Fn14 reporter cells, luciferase luminescence, 8 h; inhibition, % at 10 µM; 360,000 compounds, 2% hits; AID 1159606; in the data active = inhibition above about 50%
PAX8 reporter = lowers PAX8-driven luciferase in RMG-I cells; 360,000 compounds, 1.2% hits; inhibition, % at 12.6 µM; RMG-I TPO-luciferase reporter, SteadyGlo, 24 h;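 active = mean replicate inhibition at least 60% with every replicate also reaching 60%; inconclusive = only one of the two criteria is met; inactive = mean below 60% and not all replicates reaching 60%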;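 also: luciferase light reporting Pax8 driven TPO promoter activity; plate controls were median of neutral control wells for no effect and mitoxantrone controls for full effect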
* = called active by the depositor; u = inconclusive; x = no result shown. An excerpt weighted towards active compounds, which were near 3.2% of everything screened.

SMILES | TROY signal inh | EWS-Fli inh | LGR2 antag | LMP1 NFkB inh | TWEAK Fn14 block | PAX8 reporter
O=c1[nH]c(CN2CCN(c3ccccc3O)CC2)nc2scc(-c3ccccc3Cl)c12 | 13.6 | 14.9 | 11.7 | 8.2 | 12.7 | 22.1
CC1=NNC(=O)/C1=C\c1cn(-c2ccccc2)nc1-c1ccccc1 | 89.7* | 82.2* | 105.9* | -55.7 | 106.4* | 33.3
CS(=O)(=O)N1[C@H](CO)[C@@H](c2ccc(C#CC3CC3)cc2)[C@@H]1C#N | x | 4.2 | 0.9 | x | x | 8.3
CCCCN1C=CC(=C2N=c3cccc([N+](=O)[O-])c3=N2)C=C1 | 23.8 | -14.1 | 23.5 | -4.2 | 36.1 | -27.7
CCc1ccc(-c2cc(C)no2)cc1S(=O)(=O)N1CC(=O)Nc2ccccc21 | -20.5 | 0.5 | 1.0 | 4.1 | -12.1 | 2.0
Cc1cccc2c3nc4ccccc4nc3n(C)c12 | -31.9 | -77.4 | -85.3 | x | 53.7* | -22.7
Cc1ccc(C(=O)NCCSC(C)(C)C)cc1 | 16.2 | x | 3.5 | 17.0 | 52.5* | x
CC(C)NC(=O)N1CC2(C1)[C@H](c1ccccc1)[C@@H](CO)N2Cc1cccnc1 | x | 0.1 | 6.3 | x | x | x
C/C(=N\NC(=O)c1ccc(Cl)c(Cl)c1)c1ccccn1 | -50.7 | -0.8 | 14.8 | 72.7* | 31.7 | 63.3*
O=C(O)c1ccc2c(c1Nc1ccccc1)C(=O)c1ccccc1C2=O | -1.4 | -11.6 | -7.8 | 42.5* | 18.5 | 20.3
COc1ccc(-c2ccc(C(=O)Nc3cccc(F)c3)c3occc23)c(C)c1 | 58.4* | -80.0 | -113.7 | x | 50.0 | -246.9
COc1ccc2c3c(n(C)c2c1)[C@@H](CO)N(S(C)(=O)=O)CC31CN(C(=O)C2CCCC2)C1 | x | -0.4 | -6.5 | x | x | -17.8
N#C[C@H]1[C@@H](c2ccccc2-c2ccccc2F)[C@H](CO)N1C(=O)C1CCOCC1 | x | 2.6 | -18.0 | x | x | 0.6
O=C(NCc1ccccc1)c1cc(C2CCCN(C(=O)C3CC3)C2)on1 (stereo not given) | -25.4 | -31.2 | -14.1 | x | -10.7 | -13.7
N#Cc1ccc(-c2ccc3c(c2)[C@H]2[C@H](CCN2C(=O)C2CCCC2)[C@H](CO)N3)cc1 | x | -7.6 | x | x | x | x
Cc1c(/C(O)=C2/C(=O)C(=O)N(CCN3CCOCC3)C2c2ccccn2)cnn1-c1ccccc1 (stereo not given) | 85.2* | 13.3 | 79.6* | 54.7* | 91.7* | 18.3
O=C(c1ccccc1)c1c2c(cc3sc4ccccc4[n+]13)-c1cccc3cccc-2c13 | 39.7 | x | 48.3 | -14.9 | 60.0* | 65.5*
C[C@@H]1CN([C@@H](C)CO)C(=O)c2cccc(NS(=O)(=O)c3ccc(F)cc3)c2O[C@@H]1CN(C)Cc1ccc(-c2ccccc2)cc1 | x | 21.9 | 16.2 | x | x | 74.8*
CCCN1CCC(=NNc2ccc(S(=O)(=O)N(CC)CC)cc2[N+](=O)[O-])CC1 | 4.0 | 61.1* | -8.1 | -12.1 | -1.5 | 34.7
BrC(=C\c1ccccc1)/C=N/Nc1ccc2nncn2n1 | -34.1 | -3.1 | -15.6 | -4.2 | -12.2 | -3.9
COc1cc(C(=O)Oc2cccc(C(=S)N3CCOCC3)c2)cc(OC)c1OC | -11.7 | x | 3.2 | 7.5 | -11.2 | -0.5
O=C(Nc1nccs1)c1cccc(N2C(=O)c3cccc4c([N+](=O)[O-])ccc(c34)C2=O)c1 | x | x | x | -8.5 | 84.9* | x
Cc1c(C)c2ccc(OCC(=O)Nc3ccccn3)cc2oc1=O | 36.4 | 37.1 | 21.3 | 28.2 | 81.7* | -24.1
Cc1ccc(S(=O)(=O)N(C)C[C@@H]2Oc3ccc(NC(=O)Nc4ccc5c(c4)OCO5)cc3CC(=O)N([C@H](C)CO)C[C@@H]2C)cc1 | x | 56.1* | 0.7 | x | x | 41.5
COc1ccc(C(=O)CN2C(=O)c3ccccc3S2(=O)=O)cc1Br | 35.2 | x | 36.8 | 15.2 | 62.3* | 21.1
SMILES | TROY signal inh | EWS-Fli inh | LGR2 antag | LMP1 NFkB inh | TWEAK Fn14 block | PAX8 reporter
O=C(CSC1CC(=O)N(CC(c2ccccc2)c2ccccc2)C1=O)Nc1ccc(Cl)cc1 (stereo not given) | 51.2* | x | x | -3.1 | 32.4 | 4.0
Cn1c(=O)c2c(nc(N/N=C/c3ccncc3)n2Cc2ccccc2)n(C)c1=O | 10.5 | 12.7 | 9.9 | -0.2 | 20.4 | -4.9
CC1=NOC(=O)/C1=C\c1ccc(-c2ccccc2Br)o1 | 68.2* | u | x | 5.1 | 95.6* | u
COc1ccc(NC(=O)N(C)C[C@H]2OCCCC[C@H](C)Oc3ccc(NC(=O)c4ccccc4)cc3C(=O)N([C@@H](C)CO)C[C@@H]2C)cc1 | x | -4.2 | -10.4 | x | x | 1.1
CC(=O)N(C)C[C@H]1Oc2ncc(C#Cc3ccccn3)cc2C(=O)N([C@@H](C)CO)C[C@@H]1C | x | -17.2 | 7.3 | x | x | x
CC(=O)N1[C@H](CO)[C@H](c2ccccc2)[C@@H]1CNC(=O)CN1CCOCC1 | x | -6.0 | -14.9 | x | x | 3.3
Cc1ccc(CCNC(=O)C2CC(c3cc(C(F)(F)F)cc(C(F)(F)F)c3)=NO2)cc1 (stereo not given) | -5.5 | -1.9 | 4.4 | -6.9 | -6.2 | -16.8
O=C(Nc1ccc(Oc2ccccc2)cc1)c1ccc2sc([C@H]3C[C@H](O)[C@@H](CO)O3)nc2c1 | 51.7* | -5.8 | 25.0 | x | 95.4* | 22.4
CNC[C@@H]1OCCCC[C@@H](C)Oc2ccc(NC(=O)c3ccccc3)cc2C(=O)N([C@@H](C)CO)C[C@@H]1C | x | -3.1 | 5.7 | x | x | 11.7
C[C@H](CO)N1C[C@H](C)[C@@H](CN(C)Cc2ccc(C(=O)O)cc2)Oc2c(NC(=O)C3CCOCC3)cccc2C1=O | x | 1.5 | -10.2 | x | x | -2.1
CCN(Cc1ccc2c(c1)OCO2)C(=O)/C=C/c1cccc(Br)c1 | -36.5 | 0.4 | -9.9 | -5.4 | -33.4 | -15.7
CCCn1nnc(NC(=O)Cc2ccccc2)n1 | -1.4 | x | x | 4.9 | 14.2 | 4.7
O=C(C[C@H]1CC[C@@H](NC(=O)CN2CCOCC2)[C@@H](CO)O1)NC1CCC1 | x | -13.1 | 15.0 | x | x | -2.4
COc1ccc(NC(=O)N2CCCCN3[C@@H](CO)[C@H](c4ccc(C#Cc5ccccc5)cc4)[C@@H]3C2)cc1 | x | 7.8 | x | x | x | 70.0*
CN(C)CC(=O)N[C@H]1CC[C@@H](CC(=O)O)O[C@@H]1CO | x | x | -7.5 | x | x | -33.3
Cc1ccc(C(=O)OCn2ncc(Cl)c(Cl)c2=O)cc1 | 68.1* | x | x | 89.2* | 105.6* | x
O=C(C=Cc1ccccc1Cl)c1ccccc1 | -45.6 | -20.7 | -42.8 | -12.5 | -2.9 | -36.8
